Screening data as filed in PubChem BioAssay.
KAT2A inh = qHTS Assay for Inhibitors of GCN5L2; Histone acetyltransferase KAT2A (Homo sapiens), Q92830; GCN5L2 HAT assay, ThioGlo1 CoA-SH fluorescence; Potency, µM (top dose mostly 58.9 µM), for inactives: at the top dose activity change, negative = inhibition, hits mostly inhibitors; 390,000 compounds, 0.21% hits; also: potency is read from the fitted curve at half-maximal effect
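Titration-based screen in which CoA formation is detected via maleimide probe ThioGlo1 (50uM) turning fluorescent on thiol reaction; substrates H3(1-25) 75uM and acetyl-CoA 70uM, GCN5L2 20nM, 20 min incubation at room temperature.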
APE1 inh = qHTS Assay for Inhibitors of the Human Apurinic/apyrimidinic Endonuclease 1 (APE1). DNA repair nuclease/redox regulator APEX1 (Homo sapiens), P27695. recombinant APE1, TAMRA/BHQ-2 abasic DNA cleavage fluorescence. Potency, µM (series often up to 65.8 µM), for inactives: top-dose activity change, negative = inhibition, usual class: inhibitors. 350,000 compounds, 0.35% hits;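 also: potency is read from the fitted curve at half-maximal effect; plate controls were vehicle for no effect and reference inhibitor for full effect; nearly all actives have a fitted effect of over 55% in size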
Target sequence (P27695 whole entry, looked up): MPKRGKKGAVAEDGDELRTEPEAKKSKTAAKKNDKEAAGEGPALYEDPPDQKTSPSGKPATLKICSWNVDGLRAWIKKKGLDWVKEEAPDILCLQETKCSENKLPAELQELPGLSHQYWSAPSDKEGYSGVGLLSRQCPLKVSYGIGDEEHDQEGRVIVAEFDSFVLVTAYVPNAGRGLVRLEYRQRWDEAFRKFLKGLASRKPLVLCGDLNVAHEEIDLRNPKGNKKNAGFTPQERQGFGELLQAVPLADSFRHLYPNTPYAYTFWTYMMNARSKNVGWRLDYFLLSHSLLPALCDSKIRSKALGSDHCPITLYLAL
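Step 1: APE1 (0.75 nM) with compound, 15 min RT. Step 2: add 50 nM fluorophore/quencher THF duplex. Step 3: three fluorescence reads 60 s apart (525/598 nm); read 3 minus read 1 = reaction progress.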
PI5P4Ka inh = qHTS for Inhibitors of phosphatidylinositol 5-phosphate 4-kinase (PI5P4K); Phosphatidylinositol 5-phosphate 4-kinase type-2 alpha (Homo sapiens), P48426; PI5P4Kalpha enzyme, ADP-Glo luminescence, 60 min; active compounds read low; max response, %; 330,000 compounds, 1.2% hits; AID 652105, 2013; active = max response of -50% or lower; inconclusive = between -30% and -50%; inactive = -30% or higher; also: value at the top dose of about 77 µM
Target sequence (P48426 whole entry, looked up): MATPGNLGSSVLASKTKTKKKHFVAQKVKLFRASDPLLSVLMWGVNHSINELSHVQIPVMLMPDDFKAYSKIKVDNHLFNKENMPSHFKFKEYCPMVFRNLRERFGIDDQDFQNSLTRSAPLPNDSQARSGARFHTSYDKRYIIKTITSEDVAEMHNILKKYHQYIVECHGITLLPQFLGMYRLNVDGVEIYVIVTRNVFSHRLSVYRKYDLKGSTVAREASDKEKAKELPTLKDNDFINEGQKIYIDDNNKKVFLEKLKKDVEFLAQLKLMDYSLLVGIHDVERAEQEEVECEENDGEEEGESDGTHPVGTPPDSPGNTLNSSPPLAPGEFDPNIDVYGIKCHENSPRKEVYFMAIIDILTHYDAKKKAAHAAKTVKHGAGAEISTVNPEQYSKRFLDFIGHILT
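qHTS, 1536-well: enzyme/substrate mix, compound by pin tool, 5 microM ATP final; RT 60 min; ADP-Glo reagents 1 (45 min) then 2 (30 min); luminescence.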
RECQ1 inh-1 = qHTS Assay for Inhibitors of RecQ-Like Dna Helicase 1 (RECQ1); ATP-dependent DNA helicase Q1 (Homo sapiens), P46063; RECQ1 DNA unwinding, red fluorescence kinetic read; Potency, µM (top dose mostly 57.3 µM), inactives show top-dose activity, negative = inhibition, actives largely listed as inhibitors; 240,000 compounds, 0.54% hits; AID 2549, 2010;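 also: potency is read from the fitted curve at half-maximal effect; plate controls were vehicle for no effect and no enzyme for full effect; nearly all actives have a fitted effect of over 30% in size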
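50 nM RECQ1T1 preincubated 15 min with compound in Tris pH 8.0 buffer with MgCl2, DTT, Tween-20 and 2.5 ug/ml poly(dI-dC); started with 200 nM TAMRA/BHQ-2 forked duplex and 2 mM ATP. Unwinding read as fluorescence (525/598 nm), two reads 2 h apart.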
FEN1 inhibitor = qHTS Assay for the Inhibitors of Human Flap endonuclease 1 (FEN1); Recombinant FEN1 flap cleavage, fluorescence, 15 min; AID 588795, 2011; Potency, µM (doses to about 114 µM), for inactives: top-dose activity change, negative = inhibition, hits mostly inhibitors; 390,000 compounds, 0.35% hits; P39748; also: potency is read from the fitted curve at half-maximal effect; nearly all actives have a fitted effect of over 65% in size
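Recombinant FEN1 (10 nM) was preincubated with pin-transferred compounds for 15 min at room temperature, then flap DNA substrate (50 nM final) was added. Plates were read at 0 and 15 min, and normalized concentration–response data were fitted to a four-parameter Hill equation.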
BLM helicase inh = qHTS Assay for Inhibitors of Bloom's syndrome helicase (BLM); RecQ-like DNA helicase BLM (Homo sapiens), P54132; recombinant BLM DNA unwinding, fluorescence dequenching; Potency, µM (series often up to 56.1 µM), for the others: at the highest dose activity change, negative = inhibition, usual class: inhibitors; 350,000 compounds, 0.2% hits;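 also: potency is read from the fitted curve at half-maximal effect; plate controls were vehicle for no effect and no enzyme for full effect; nearly all actives have a fitted effect of over 35% in size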
RECQ1 inh conf = Confirmation qHTS Assay for Inhibitors of RecQ-Like Dna Helicase 1 (RECQ1); Potency, µM (series often up to 229 µM), for inactives: at the highest dose activity change, negative = inhibition, hits mostly inhibitors; shares compounds with RECQ1 inh-1; AID 2708, 2010; RECQ1 helicase DNA unwinding, fluorescence; 610 compounds, 28% hits; also: potency is read from the fitted curve at half-maximal effect; nearly all actives have a fitted effect of over 45% in size
RECQ1 ADP FP = Counterscreen for RECQ1 Inhibitors: ADP Fluorescence Polarization Displacement Assay. shares compounds with RECQ1 inh-1. ADP fluorescence polarization displacement counterscreen. Potency, µM (titrated, usually from 228 µM), inactives show at the highest dose activity change, negative = inhibition, most hits filed as inhibitors. 530 compounds, 27% hits. AID 2711, 2010; also: potency is read from the fitted curve at half-maximal effect; nearly all actives have a fitted effect of over 45% in size
RECQ1 inh-2 = Confirmation qHTS Assay for Inhibitors of RecQ-Like Dna Helicase 1 (RECQ1) - Round 2 Cherry Picks | shares compounds with RECQ1 inh-1 | recombinant RECQ1 DNA unwinding, red fluorescence | Potency, µM (titrated, usually from 119 µM), without a hit: at the top dose activity, negative = inhibition, hits mostly inhibitors | 1,100 compounds, 15% hits | AID 504841, 2011; also: potency is read from the fitted curve at half-maximal effect; nearly all actives have a fitted effect of over 50% in size
* hit, by the source's call; i = inactive; ? = inconclusive; . = no result shown; [ ] = another dose, or the depositor's remark. Rows were chosen to be rich in hits. Some 1.5% of all compounds tested hit in one or more screens of this group. Unless noted, calls follow the shape of the dose curve; as a rule, active = well fitted curve in the direction sought with a large enough effect; inconclusive = small, poorly fitted or top-dose-only effect, or another doubt; inactive = no such curve, though single readings can be large; an effect the other way counts as inactive or inconclusive. Unless noted, % is scaled to controls: 0 for no effect and ±100 for the full control effect.

SMILES	KAT2A inh	APE1 inh	PI5P4Ka inh	RECQ1 inh-1	FEN1 inhibitor	BLM helicase inh	RECQ1 inh-2	others
N#CCSc1nnc(COc2cccc3ccccc23)n1-c1cccc(Cl)c1	-12%	-3%	7	-20%	-14%	-14%	.
CC1(C)CC2CC(C)(CN2C(=O)COC(=O)c2cc(Cl)cc(Cl)c2N)C1 (stereo not drawn)	-1%	32%	.	-9%	-18%	-5%	.
O=C1C[C@H]2C=CCc3cccc(c32)CN1Cc1cccc(F)c1	.	.	.	.	-17%	.	.
O=c1ccc2cc3c4c(c2o1)CCCN4CCC3	?	-7%	2	?	-21%	-9%	.
COC1=C(Nc2ccc(O)cc2)C(=O)c2ccccc2C1=O	2%	?	-14	?	-22%	-10%	-10%
Fc1ccc(/C=N/NC(=S)Nc2cccnc2)cc1	-15%	-20%	-8	2%	0%	-2%	.
C=CCn1c(SCC(N)=O)nnc1-c1ccccc1O	1%	11%	10	-3%	-3%	-5%	.
Cc1ccc(C(=O)N(Cc2ccc(N(C)C)cc2)CC2CCCO2)cc1 (stereo not drawn)	-1%	.	.	.	-2%	-1%	.
Cc1cc(C)cc(OCC(=O)Nc2nonc2NC(=O)COc2cc(C)cc(C)c2)c1	-20%	4%	.	?	9%	-4%	-1%
CCCN1CNc2c(c(=O)[nH]c(=S)n2CCC(C)(C)C)C1	.	.	.	.	-25%	.	.
Cc1ccc(C2=CC(C)(c3ccc(C)cc3)Nc3nc(C(F)(F)F)nn32)cc1 (stereo not drawn)	-11%	13%	13	?	-14%	-4%	-15%
Cc1c(-n2c(SC(C)C(=O)NC(N)=O)nc3ccccc3c2=O)c(=O)n(-c2ccccc2)n1C (stereo not drawn)	-11%	4%	-6	-2%	5%	4%	.	RECQ1 inh conf=1%;RECQ1 ADP FP=5%
O=C(Cn1cnc2sc(-c3ccccc3)cc2c1=O)NCc1ccccc1	-30%	18%	.	i	0%	-12%	.
COc1cc(/C=C(\C#N)c2nc3ccccc3[nH]2)cc(OC)c1O	-3%	?	?	?	40µM*	-26%	56µM*
CC1(C)OC(=O)C(=CNc2cccc(O)c2)C(=O)O1	17%	-1%	.	12%	-16%	1%	.
CCCCN(C(=O)Cn1ncc(Cl)c(Cl)c1=O)c1c(N)n(CC(C)C)c(=O)[nH]c1=O	?	-5%	-52*	28µM*	-20%	-18%	?
Cc1cccc(NC(=O)c2ccc(OCc3c(C)noc3C)cc2)c1	0%	-9%	1	.	-11%	.	.
CCCCc1nc2ccccc2c(=O)n1NC(=O)c1c(O)c2c(n(CC(C)C)c1=O)CCCC2	-13%	-3%	1	i	0%	-10%	.	RECQ1 inh conf=?;RECQ1 ADP FP=38%
C=CCn1c(SCC(=O)N2c3ccccc3Sc3ccccc32)nnc1-c1ccco1	-5%	-1%	2	-2%	0%	-7%	.	RECQ1 inh conf=-10%;RECQ1 ADP FP=11%
CCOc1ccc(/C=C/c2nc3ccccc3n2S(=O)(=O)c2cccc(Cl)c2)cc1	-6%	.	.	.	-17%	-6%	.
CCCn1c(CCC(=O)O)nc2cc(S(=O)(=O)N(CC)CC)ccc21	24%	-4%	0	i	18%	2%	.
CCC(=O)NC1CCc2cccc(OC)c2C1 (stereo not drawn)	0%	13%	.	i	.	.	.
COc1ccc2[nH]cc(CCNc3ncnc4ccc(-c5ccoc5)cc34)c2c1	-16%	-4%	.	?	.	-1%	?
COC(=O)c1ccc(-c2csc(NC(=O)c3ccc(S(=O)(=O)N4CCc5ccccc5C4)cc3)n2)cc1	-3%	-1%	5	2%	-1%	-2%	.	RECQ1 inh conf=8%;RECQ1 ADP FP=16%
Cc1ccc(C(=O)CSc2nnnn2Cc2ccccc2)cc1C	-24%	5%	5	?	0%	-8%	-2%
CCCC(=O)NCCc1c(I)[nH]c2ccc(OC)cc12	0%	0%	.	i	.	.	.
Cc1ccc(OCc2ccc(C(=O)Nc3ccc(C(N)=O)cc3)o2)c([N+](=O)[O-])c1	-3%	-4%	5	?	8%	-1%	?
Cc1ccc(C)n1-c1ccc(N2CCOCC2)nc1	-3%	-4%	.	?	5%	-12%	-8%
